In PubChem BioAssay (NCI):
Compounds without any hit were thinned out: in the full panel of roughly 83,000, 20% have a hit.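 Note: values are percent growth. 100 is the growth of untreated cells, values between 100 and 0 indicate rising inhibition; between -100 and 0 indicates cell death.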 A number with no mark means an inactive call. Calls of active or inactive are those of the source. The calls were made as follows: active = growth percent below 10; inactive = the rest.

system: NCI/ADR-RES ovarian; experiment: NCI-60 one-dose screen, 48 h (100 = growth as untreated, 0 = no growth, -100 = all killed); details: 10 µM

Compound	growth
COc1ccc(-c2onc(N)c2-c2cc(OC)c3c(c2)OCO3)cc1	-10.2% (active)
C[C@]12CC[C@@H]3c4ccc(O)cc4CC[C@H]3[C@@H]1CC[C@@H]2NS(=O)(=O)c1ccc(C(F)(F)F)cc1	53%
O=C(CSc1nnc(-c2ccc(Cl)cc2)o1)Nc1ccc(C(=O)/C=C/c2ccc(Cl)cc2)cc1	96.4%
Cc1cc(CCNC=O)c(C)c2c1sc1ccccc12	97.8%
COc1cc2cc(Oc3ccc(NC(=O)c4ccc(Cl)c(C(F)(F)F)c4)cc3)c(C)nc2cc1OC	14.1%
CC(C)(C)c1ccc(S(=O)(=O)N[C@H]2CC[C@H]3[C@@H]4CCc5cc(O)ccc5[C@H]4CC[C@]23C)cc1	46.4%
COc1cc2cc(Oc3ccc(NC(=O)c4cccc(C(F)(F)F)c4)cc3)c(C)nc2cc1OC	26%
COc1ccc(/C=C2\CCCC3=C2NC(N)=NC3c2ccc(OC)c(OC)c2)cc1OC (stereo unspecified)	25.1%
Cc1c(Cl)cccc1NC(=O)CN1CCOCC1	100%
CC(C)(C)OC(=O)N1CCc2c(sc3ncnc(N/N=C/c4ccc(Br)cc4)c23)C1	35.4%
CCCCc1oc2ccccc2c1C(=O)c1cc(I)c(OCCN(CC)CC)c(I)c1	-20.3% (active)
CCc1c2c(nc3ccc(OC(=O)N4CCC(N5CCCCC5)CC4)cc13)-c1cc3c(c(=O)n1C2)COC(=O)[C@]3(O)CC	24.5%
NS(=O)(=O)Oc1ccc(-c2ccc3sccc3c2)cc1	95.3%
O=C(Nc1ccc(OS(=O)(=O)c2ccccc2)cc1)C1CCCCC1	88.3%
S=c1cnc2ccccc2[nH]1	98.6%
COc1cc(-c2nn(-c3cccc(NC(=O)NCCNC(=O)c4cccc(C(F)(F)F)c4)c3)cc2-c2ccncc2)ccc1Cl	80.3%
C[C@@H](O)[C@H]1C(=O)N2C(C(=O)O)=C(SCCN=CN)C[C@H]12	-13.9% (active)
CC[C@@H](C(=O)[C@@H](C)[C@@H](O)[C@H](C)[C@@H]1O[C@@H]([C@@H](CC)C(=O)O)CC[C@@H]1C)C1O[C@]2(C=CC(=O)[C@]3(CC[C@@](C)([C@H]4CC[C@](O)(CC)[C@H](C)O4)O3)O2)[C@H](C)C[C@@H]1C (stereo partly specified)	40%

Compound	growth
CCC(c1ccc(OC)cc1)C(CC)c1ccc(O)c(CN2CCN(C)CC2)c1 (stereo unspecified)	60.3%
COc1ccc(C(=O)N2C=Cc3ccccc3C2C#N)cc1 (stereo unspecified)	95.6%
Cc1cc(SC#N)cc(C(C)(C)C)c1O	104%
COc1ccc(-c2n[nH]nc2-c2cc(OC)c3c(c2OC)OCO3)cc1	2.06% (active)
CN1C(C(=O)Nc2ccccn2)=C(O)c2sc(Cl)cc2S1(=O)=O	95.4%
Clc1ccc2c(c1)C(N1CCNCC1)=Nc1ccccc1O2	62.8%
CC(C)(C)c1ccc(S(=O)(=O)N[C@H]2CC[C@H]3[C@@H]4CCc5cc(O)c([N+](=O)[O-])cc5[C@H]4CC[C@]23C)cc1	69.1%
COc1cc(-c2csc(NC(=O)Nc3ccc(Cl)c(C(F)(F)F)c3)n2)cc(OC)c1OC	-8.03% (active)
Brc1ccc2c(c1)-c1ccccc1C1=NCCN12	-18% (active)
CC(C)N(CCOc1cccc(-c2nc3sccn3c2-c2ccnc(S(C)(=O)=O)n2)c1)C(C)C	89.5%
Cc1ccc(/C=C/C(=O)C(=O)/C=C/c2ccc(C)cc2)cc1	103%
O=C(Nc1cc(Cl)cc2c1-c1ccc(Cl)cc1C2O)C(Cl)Cl (stereo unspecified)	83.5%
COc1cc(Cc2cc(-c3ccccc3)n[nH]c2=O)cc(OC)c1OC	28.8%
Cc1cc(C(C#N)c2ccc(Cl)cc2)c(Cl)cc1NC(=O)c1cc(I)cc(I)c1O (stereo unspecified)	21.1%
C/C=C/C1=CN2C(=O)c3cc(OC4OC(C)C(NC)C(C)(O)C4O)c(C)c(O)c3N=C[C@@H]2C1 (stereo partly specified)	-6.18% (active)
CNC(=O)c1c(I)c(NC(C)=O)c(I)c(C(=O)O)c1I	103%
COc1ccc(Nc2cnc3cc(NS(=O)(=O)c4ccc(C)cc4)ccc3n2)cc1	73.1%
COc1cc(-c2nn(-c3ccc(NC(=O)NCCCNC(=O)c4ccccc4)cc3)cc2-c2ccncc2)ccc1Cl	69.4%
